A selection: hits, their analogues and other compounds. The true share with any hit is near 19%.
HT1080-NT tox: kills 2HG-producing HT-1080-NT fibrosarcoma cells. Potency, µM (doses to about 46.1 µM), without a hit: at the highest dose activity, negative = less viability, usual class: cytotoxic. HT-1080-NT fibrosarcoma viability, CellTiter-Glo ATP luminescence, 48 h. 360,000 compounds, 1.6% hits;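 note: NT is the 2HG producing partner of a matched IDH1 knockdown line; 0% = DMSO-treated cells and -100% = media-only wells without cells; nearly all actives have a fitted effect of over 55% in size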
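750 cells/well, RPMI + 5% FBS; 2 h settle, compound pin-transfer, 48 h at 37 degrees C. CellTiter-Glo 10 min RT, luminescence. Normalized to DMSO and media-only wells.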
TDP1 cell noCPT: qHTS for Inhibitors of human tyrosyl-DNA phosphodiesterase 1 (TDP1): qHTS in cells in absence of CPT | 420,000 compounds, 15% hits | AID 686978, 2013 | Potency, µM (series often up to 46.2 µM), without a hit: top-dose activity change, negative = growth inhibition, most hits filed as inhibitors | DT40 Tdp1-/- hTDP1 cells, no CPT, ATP luminescence, 48 h; note: nearly all actives have a fitted effect of over 55% in size
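Chicken DT40 Tdp1-/- cells stably complemented with human TDP1 were seeded at 400 cells/well with DMSO in place of 20 nM camptothecin. After compound pinning, cells grew at least 48 hr at 37 °C; viability read by CellTiter-Glo luminescence.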
KB-V1 MDR tox: KB-V1 MDR subline cytotoxicity | KB-V1 MDR cells viability, CellTiter-Glo, 72 h | Potency, µM (top dose mostly 46.1 µM), most hits filed as cytotoxic | 400,000 compounds, 3.4% hits | AID 1347076; note: nearly all actives have a fitted effect of over 60% in size
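Readout: CellTiter-Glo luminescence, 10 min after addition. Cells: KB-V1 MDR subline, 72 h at 37 degrees C with compound. Analysis: corrected, normalized data fitted to concentration-effect curves.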
KB-3-1 cytotox: kills parental KB-3-1 adenocarcinoma cells; AID 1347075; KB-3-1 viability, CellTiter-Glo ATP luminescence, 72 h; 400,000 compounds, 1.4% hits; Potency, µM (titrated, usually from 46.1 µM), usual class: cytotoxic; note: nearly all actives have a fitted effect of over 60% in size
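KB-3-1 parental drug-naive adenocarcinoma cells in DMEM/10% FBS, incubated 72 h at 37 C with pin-transferred compounds across a concentration series. Viability by CellTiter-Glo luminescence; concentration-response curves fitted after normalization.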
HT1080 IDH1KD tx: kills HT-1080 cells with IDH1 knockdown | HT-1080 IDH1 knockdown viability, ATP luminescence, 48 h | 360,000 compounds, 2% hits | Potency, µM (top dose mostly 46.1 µM), without a hit: top-dose activity, negative = toxicity, most hits filed as cytotoxic;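 note: 0% = DMSO wells and -100% = cell-free medium wells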
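IDH1KD HT-1080 cells, 750/well, RPMI + 5% FBS; compound pinned after 2 h settling; 48 h, 37 °C; CellTiter-Glo luminescence; % activity normalised to DMSO and no-cell wells; curves fitted, classed by r2 and efficacy.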
DT40 TDP1 CPT: DT40-hTDP1 cell growth loss with CPT; 420,000 compounds, 12% hits; chicken DT40 Tdp1-/-;hTDP1 cells + 20 nM CPT, ATP luminescence, 48 h; AID 686979; Potency, µM (top dose mostly 46.2 µM), for the others: at the highest dose activity change, negative = growth inhibition, usual class: inhibitors; note: nearly all actives have a fitted effect of over 55% in size
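Chicken DT40 Tdp1-/- cells complemented with human TDP1, 400 cells/well, exposed to compounds plus 20 nM camptothecin for at least 48 h at 37 C; viability read as ATP content by CellTiter-Glo luminescence.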
* hit, by the source's call; i = inactive; ? = inconclusive; . = no result given; [ ] = another dose, or the depositor's remark. Calls come from the whole dose curve; as a rule, active = well fitted curve in the direction sought with a large enough effect; inconclusive = small, poorly fitted or top-dose-only effect, or another doubt; inactive = no such curve, though single readings can be large; an effect the other way counts as inactive or inconclusive. Unless noted, % is set by controls: 0 for no effect and ±100 for the full control effect; potency is the fitted concentration of half-maximal effect.

SMILES	HT1080-NT tox	TDP1 cell noCPT	KB-V1 MDR tox	KB-3-1 cytotox	HT1080 IDH1KD tx	DT40 TDP1 CPT
Cc1ccc(N/C=C/C(=O)C(C)(C)C)c(O)c1	-29%	-18%	i	i	?	-26%
COc1ccc(NC(=O)C2(C)Cc3c(-c4cccc(C(F)(F)F)c4)ccnc3O2)cc1OC (centres undefined)	21µM*	21µM*	i	?	15µM*	16µM*
CN(C(=O)c1ccc2c(c1)N(Cc1ccccc1F)C(=O)c1ccccc1S2)C1CCCCC1	.	23µM*	.	.	.	?
CN(C(=O)c1ccc(NC(=O)Cc2cccc(NC(=O)C3CCCN(C(=O)C4CC4)C3)c2)cc1)C1CCCC1 (centres undefined)	6%	-29%	i	i	8%	?
COc1ccc(CNS(=O)(=O)NCc2ccccc2)cc1	1%	-16%	i	i	3%	-10%
N#CCCN(C(=O)COc1ccc(F)cc1Br)c1ccccc1F	7%	-18%	i	i	4%	-19%
CCOc1ccc(NS(=O)(=O)c2ccc(C(=O)NCCCN3CCCC3=O)cc2)cc1	-2%	18µM*	i	?	-2%	?
COc1cccc(NC(=O)c2ccc(CN3CCN(c4ccccc4)CC3)cc2)c1	-24%	18µM*	?	8.9µM*	?	?
Cc1cccc(Cn2c(SCc3ccc(C(=O)NCc4ccccc4F)cc3)nc3ccncc32)c1	.	23µM*	i	i	.	?
CC(=O)N1CCN(c2ccccc2NC(=O)c2ccc(-c3cccc([N+](=O)[O-])c3)o2)CC1	-9%	16µM*	i	i	-8%	23µM*
Cc1ccc(Nc2nc(NCC3CC3)nc3ccsc23)c(C)c1	12µM*	5.8µM*	?	21µM*	6.5µM*	3.7µM*
COCCCN1C(=O)c2ccc(C(=O)Nc3ccc(OC)cc3)cc2C1=O	12%	-10%	i	i	1%	-2%
Cc1sc2ncn(CC(=O)Nc3ccc(F)cc3Cl)c(=O)c2c1S(=O)(=O)N1CCN(c2ncccn2)CC1	.	-16%	?	i	.	-6%
O=C(/C=C(\c1ccc(Cl)cc1)n1cncn1)c1ccc(Cl)cc1	0%	16µM*	i	i	-11%	?
Cc1ccc2sc(N(CCCN(C)C)C(=O)c3ccc(S(=O)(=O)N(C)Cc4ccccc4)cc3)nc2c1C	-19%	?	?	?	?	?
COC(=O)c1sc(NC(=O)c2ccc(Cn3cc(Cl)cn3)o2)c(C#N)c1C	-9%	?	i	i	-3%	16µM*
Nn1c(SCC(=O)NCCc2ccc(F)cc2)nnc1C1CCCCC1	1%	-5%	i	i	0%	0%
CCn1c(CCNC(=O)c2ccc(OC)c(OC)c2)nc2ccccc21	9%	?	3.7µM*	i	3%	-16%
Cc1csc(CN(C)C(=O)CC2C(=O)NCCN2Cc2ccccc2C)n1 (centres undefined)	7%	?	i	i	9%	-7%
COC(=O)c1ccc(C(=O)OC)c(NC(=O)CN(C)Cc2cccc(Cl)c2Cl)c1	4%	?	?	i	-5%	?
COC(=O)c1sccc1S(=O)(=O)N1CCN(c2ccc(C(C)=O)cc2)CC1	.	-28%	i	i	.	-26%
CCCCNc1cc(N2CCN(C3CCCCC3)CC2)c2noc3c2c1C(=O)c1ccccc1-3	.	5.2µM*	i	i	.	5.2µM*
COc1ccc(C2=Nn3c(nnc3-c3ccccc3OC)SC2)cc1OC1CCOC1 (centres undefined)	.	.	3.3µM*	0.65µM*	.	.
CCCNC(=O)C1(C)CCCN(Cc2cc(-c3ccccc3)nn2C)C1 (centres undefined)	0%	16µM*	?	?	3%	?
CCCCOc1ccc(NC2=NC3(CCCC3)N=C(N)N2)cc1	?	16µM*	i	7.3µM*	?	16µM*
SMILES	HT1080-NT tox	TDP1 cell noCPT	KB-V1 MDR tox	KB-3-1 cytotox	HT1080 IDH1KD tx	DT40 TDP1 CPT
CC(C)Cn1c(CNC(=O)c2ccccc2)nc2ccccc21	-3%	?	?	i	1%	-29%
Cc1ccc(SCc2nc(-c3ccncc3)no2)cc1	-3%	13µM*	i	i	-2%	5.8µM*
O=C(Nc1ccccc1N1CCCC1)c1ccc(Cl)c(S(=O)(=O)N2CCOCC2)c1	0%	?	15µM*	i	-1%	-26%
O=C(NC(NC(=S)Nc1ccccc1O)C(Cl)(Cl)Cl)c1ccco1 (centres undefined)	-1%	18µM*	i	i	-1%	?
CS(=O)(=O)c1ccc2nc(NC(=O)c3ccc(Cn4cc(Br)cn4)o3)sc2c1	0%	-4%	.	.	-1%	-15%
COC(=O)c1cccc(-n2c(CCC(=O)O)ccc2-c2ccc(OC)cc2)c1	.	15µM*	?	?	.	15µM*
CC1CCCN(C(=O)C(Cc2ccccc2)n2cccc2)C1 (centres undefined)	-7%	-11%	i	i	-8%	15µM*
COc1ccc(-c2cnnn2-c2ccc(NC(=O)c3ccco3)cc2)cc1OC	-6%	-6%	i	i	9%	-5%
CS(=O)c1ccccc1O (centres undefined)	24%	17%	i	i	21%	22%
COc1ccc(N=c2scc(-c3ccc(OC)cc3)n2CCO)cc1	-19%	9.2µM*	?	?	-28%	21µM*
CCNC(=O)Cc1ccc(NS(=O)(=O)c2ccc(F)cc2)cc1	-13%	22%	i	i	2%	-12%
COc1ccc2cc(C3C(C#N)=C(N)OC(C)=C3C(C)=O)c(Cl)nc2c1 (centres undefined)	-13%	21µM*	i	i	-12%	?
CCOC(=O)C(C)NC(=O)C1CCN(c2ncnc3c2nc2n3CCCCC2)CC1 (centres undefined)	.	-27%	.	.	.	?
Cc1ccc2c(c1)-c1c(ssc1=S)C(C)(C)N2C(=O)c1ccco1	?	16µM*	i	i	?	?
CCC1=NN(C(=O)C(=O)NCCc2ccccc2)C(O)(C(F)(F)F)C1 (centres undefined)	?	-12%	i	i	18µM*	8%
Cc1ccc2occ(/C=N/NC(=O)c3ccc(O)cc3)c(=O)c2c1	-6%	?	i	i	-13%	?
NC(=O)CNC(=O)[C@@H]1CC2(CC(c3ccccc3)=NO2)CN1C(=O)c1ccc(Br)cc1 (some centres undefined)	-5%	4%	?	i	-9%	-9%
